Laboratory results from ChEMBL document CHEMBL3988442, “University of Dundee, Small-Polar-MMV Screening Library” (2021).
Screen size: about 48,000 compounds; about 13,000 (27%) showed an effect of 50% or more. The list shows a part of the results.

tested on: Wolbachia pipientis; test: Anti-Wolbachia Cell-Based Screen; assay type: functional; design: scale not given: in the data most compounds retested in dose-response had high values; conditions: 5 µM

Row | Compound | Percent Effect [%]
1 | CCOc1ncccc1C(=O)N1CCCCC1c1nccs1 (stereo not given) | 4.622
2 | Cc1ccc(CN2CCC3(CCCN(C(=O)N(C)C)C3)C2)cc1 (stereo not given) | -1.979
3 | CCn1cc(CN2CCCN(C(=O)c3ccco3)CC2)cn1 | 139.7
4 | CC(C)(C)NC(=O)C1CCCCN1Cc1nccn1CC(F)(F)F (stereo not given) | -2.197
5 | O=C(N[C@@H]1CCCNC1)C1(Oc2ccc(Cl)cc2)CCNCC1 | -9.041
6 | OC1(CN2CCCC2)CCCN(Cc2c[nH]c(CC3CCCC3)n2)C1 (stereo not given) | -7.473
7 | Cn1cc(N2CC3(CCN(Cc4cccs4)CC3)OCC2=O)cn1.O=C(O)C(F)(F)F | 13.04
8 | Cc1ncsc1CNc1cccc(OCCN2CCCC2)c1 | 8.667
9 | Cc1ccc(-c2nc(CNC3CCc4ncnn4C3)no2)cc1 (stereo not given) | 118.2
10 | CCc1nc(CC(=O)Nc2cnn(CC3CCCO3)c2)cs1 (stereo not given) | -8.649
11 | Cn1cncc1CN1CCC2(CCCN2c2ncccn2)CC1.O=C(O)C(F)(F)F | 7.027
12 | CCN(CC)[C@H]1COC[C@@H]2CN(Cc3cnn(C)c3)C[C@@H]21 | 13.67
13 | Cc1nc(C)c(C(=O)N2CCc3nc4c(C)csc4c(=O)n3CC2)s1.Cl | 93.57
14 | CC(C)c1nc(C2CCCN(C(=O)CN3CCCNC3=O)C2)no1 (stereo not given) | 6.733
15 | CCc1nnc2n1CCN(CC(=O)Nc1cc(C(C)(C)C)nn1C)C2 | -9.721
16 | Cc1nc(C)n(CC2CCCN(c3ncnc4[nH]ccc34)C2)n1 (stereo not given) | 6.618
17 | Cc1cc(C)cc(NS(=O)(=O)c2cc3c(c(C(=O)O)c2)OCCO3)c1 | 6.571
18 | Cc1nccn1-c1cc(CNC(=O)CCNC(=O)C2CCCC2)ccn1 | 5.543
19 | Cn1nc(C(=O)N2CCSCC2)cc1NC(=O)c1ccco1 | 98.85
20 | COCCN1CCN(CC(=O)N(C)Cc2ccsc2)CC1 | -3.337
21 | CCC(=O)NCc1cc(C2CC2)n(C2CCCC2)n1 | -1.631
22 | COCC(=O)N1CC[C@@H]2O[C@H](COCc3csc(C)n3)CC[C@@H]21 | 4.421

Row | Compound | Percent Effect [%]
23 | CCc1ccccc1NC(=O)N1CCn2cnc(COC)c2C1 | 1.009
24 | Cc1cc(C)nc(CCNc2nccc(CCC(F)(F)F)n2)n1 | -9.076
25 | O[C@@H]1C[C@@H](c2nc(-c3ccccc3)no2)N(Cc2ccncc2)C1 | -6.257
26 | Cc1cc(S(=O)(=O)Nc2cccc(OC(F)F)c2)sc1C(=O)O | -5.292
27 | CCN(Cc1cccc(Cl)c1)Cc1nc2c(cnn2C)c(=O)[nH]1 | 6.587
28 | CCCc1cc(N2CCC(NCC3(O)CCCCC3)CC2)nc(C)n1 | -11.13
29 | Cc1cnn(C2CCCN(C(=O)c3ccnc(-n4ccnc4)c3)C2)c1 (stereo not given) | 5.29
30 | O=C(O)C(F)(F)F.c1cnn(Cc2nnc3n2CCCN(CC2CCOCC2)C3)c1 | -9.289
31 | CCN(Cc1cnn(C)c1)C(=O)c1cc2ccccc2c(=O)[nH]1 | 2.375
32 | Cc1cnn(C2CN(CC(=O)N(C)Cc3cccs3)C2)c1 | -27.07
33 | CCc1cnc(N2Cc3cnc(C(C)(C)C)nc3C2)nc1 | -2.734
34 | O=C(NCc1cccc(-n2cncn2)c1)NCC(C1CC1)C1CC1 | -15.59
35 | CCc1ccc(NC(=O)CCN2CC(n3nc(C)cc3C)C2)cc1 | 87.75
36 | CN1C(=O)C[C@@H]2[C@@H]1CCN2S(=O)(=O)Cc1ccccc1 | -5.88
37 | Cc1cc(C)n(CC2CCCN2C(=O)c2cnccn2)n1 (stereo not given) | 101.9
38 | Cc1noc([C@@]23CCO[C@@H]2CCN(C(=O)CCC(C)C)C3)n1 | 4.63
39 | Cc1occc(=O)c1OCc1noc(C(=O)NCC2CC2)n1 | 118
40 | Cc1nc(CN(C)C2CCN(CCc3ccc4c(c3)CCO4)C2)no1 (stereo not given) | 131.2
41 | CC(C)[C@@H]1CN(S(=O)(=O)Cc2ccccc2)C[C@H]1NS(=O)(=O)N(C)C | -33.69
42 | CN1CCN(C(=O)c2cccc(S(=O)(=O)NCC3(C)COC3)c2)CC1 | -15.33
43 | CN(C)CC1(O)CCCN(C(=O)c2cnc(-c3ccccn3)nc2)C1 (stereo not given) | 7.408
44 | O=C(NCc1cccnc1)N1CCc2ncnc(NC3CC3)c2CC1.O=C(O)C(F)(F)F | 96.91

Row | Compound | Percent Effect [%]
45 | CC(C)Cc1nc(CN2CCC3(CCCO3)CCC2=O)no1 (stereo not given) | -10.71
46 | Cn1nnc2c1C(COCC1CC1)CN(C(=O)Cc1ccccn1)C2 (stereo not given) | 3.096
47 | CNC(=O)[C@H]1C[C@@H]2CN(C(=O)c3cscn3)C[C@@H]2N1S(C)(=O)=O | -14.13
48 | CC(NC(=O)N(C)Cc1ccc(Cl)s1)c1ccccn1 (stereo not given) | 6.324
49 | CCn1cnnc1CNC(=O)N1CCN(C(C)C)CC1 | 131.3
50 | c1ccc(CCN2CCCC2c2ccnc(Nc3cnccn3)n2)cc1 (stereo not given) | 169.2
51 | COCC1CN(CCOc2ccc(Cl)cc2)Cc2c1cnn2C.O=C(O)C(F)(F)F.O=C(O)C(F)(F)F (stereo not given) | 128.1
52 | CNC(=O)C1CN(C(C)C)CCN1c1nc(C)cc(C)n1 (stereo not given) | 92.65
53 | CCCNC(=O)c1ccc(S(=O)(=O)NCC2(COC)CCCC2)cc1 | 10.08
54 | CCS(=O)(=O)N1CCCC(n2nnn(-c3ccccc3)c2=O)C1 (stereo not given) | 133
55 | CCc1nnc(N2C[C@@H](NC(C)=O)[C@H](c3ccc(C)o3)C2)s1 | 0.4936
56 | O=C(C1CCCc2[nH]ncc21)N1CCCC2(C1)OCCO2 (stereo not given) | 23.68
57 | O=C1NCCN(C(=O)c2cn3ccsc3n2)C1Cc1ccccc1 (stereo not given) | -8.073
58 | CN1CC(=O)N(c2ccsc2)CC12CCN(Cc1nccn1C)C2 (stereo not given) | 2.996
59 | O=C(COCC1CC1)NCC(c1ccccc1)N1CCc2sccc2C1 (stereo not given) | 1.717
60 | CCc1ccc(CN2CCN(c3ccc(C(N)=O)cn3)CC2)nc1 | 17.95
61 | COCC(O)CN1CCC(=O)N(CC2CC2)Cc2ccccc21 (stereo not given) | 108.3
62 | COc1ccc(-n2c(COC(C)C)n[nH]c2=O)cc1 | 8.862
63 | COc1ccccc1OC1CN(C(=O)CN(C)Cc2ccncc2)C1 | -7.187
64 | CCN(CCc1nccs1)C(=O)c1ccco1 | -4.795
65 | COc1ccc(-c2n[nH]c(C)c2CC(=O)NCC2CCCO2)cc1 (stereo not given) | 140.4
